What all share (experiment): NCI-60 one-dose screen, 48 h (100 = growth as untreated, 0 = no growth, -100 = all killed)
Holding throughout (details): 10 µM unless noted

In test [1] the test system is T-47D breast.
Test [2] deals with BT-549 breast.
Test [3] has as its system MDA-MB-435 melanoma.
Test [4] has as its system SW-620 colon.
For test [5], the system named is MCF7 breast.
The subject of test [6] is HCT-116 colon.
Test [7] deals with HCC-2998 colon.
For test [8], the system named is KM12 colon.

About 83,000 compounds went through this panel and 20% of them were active in at least one assay; those are over-represented in the sample as a whole.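 Single-concentration screen, 48 h exposure, 96-well plates. Endpoint: percent growth. Below 10 = active.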 Unmarked numbers belong to inactive results. Activity calls are given as the source filed them.

Turning to `COc1ccc(-c2nn(-c3ccc(NC(=O)Nc4cc(C(F)(F)F)cc(C(F)(F)F)c4)cc3)cc2-c2ccncc2)cc1Cl`, the growth is 25.3% in test [1]; 17.5% in test [2]; 8.04% (active) in test [3]; 19.5% in test [4]; 15.5% in test [5]; 2.45% (active) in test [6]. Moreover, the growth in test [7] was 12.3%; in test [8] it was 7.63% (active).

`COc1cc(-c2nc3sc(C)cn3c2/C=C2\C(=O)Nc3ccccc32)c(Br)c(OC)c1OC`: the growth is 51.5% in test [1]; 14.8% in test [2]; -8.78% (active) in test [3]; 21.2% in test [4]; 1.61% (active) in test [5]; 22% in test [6]. The growth in test [7] is 97%; in test [8], 15.1%.

Regarding `CC1(C)N=C(N)N=C(N)N1c1ccc(F)c(C(F)(F)F)c1`, the growth in test [1] is 91.1%; in test [2], 61.5%; in test [3], 40.6%; in test [4], 30.2%; in test [5] it was 26.8%; in test [6], 19.8%. For the same compound, the growth is 34.3% in test [7] and 27.2% in test [8].

Regarding `O=[N+]([O-])c1ccc(NS(=O)(=O)c2cc(Cl)ccc2Cl)c2ccccc12`, the growth was 56% in test [1]; 48% in test [2]; 52.3% in test [3]; 64.4% in test [4]; 46.4% in test [5]; 45% in test [6]. Also, the growth in test [7] is 32.2%; in test [8], 40.5%.

As to `CCC1S/C(=N\N=C(/C)c2cc3ccccc3o2)N(c2ccccc2)C1=O` (configuration not stated), the growth in test [1] is 85.1%; in test [2], 234%; in test [3] it was 107%; in test [4] it was 106%; in test [5], 162%; in test [6], 80.8%. The growth in test [7] is 113%; in test [8] it was 114%.

Regarding `Nc1c(C(=O)O)[nH]c(=O)[nH]c1=O`, the growth is 104% in test [1]; 107% in test [2]; 108% in test [3]; 108% in test [4]; 95.6% in test [5]; 96.8% in test [6]. Also, the growth was 105% in test [7] and 106% in test [8].

Consider `Nc1ncnc2c1c(-c1ccc(Oc3ccccc3)cc1)nn2C[C@@H]1SSC[C@H]1O`, for which the growth in test [1] was 3.82% (active); in test [2], 57.9%; in test [3], 8.48% (active); in test [4], 90.4%; in test [5], 11.4%; in test [6], 46.4%. Further, the growth in test [7] was 88.4%; in test [8], 34.8%.

For `CN(C)c1ccc2cc(-c3nc4ccccc4s3)c(N)nc2c1`, the growth in test [1] is 48.5%; in test [2] it was 61.8%; in test [3], 5.06% (active); in test [4], 43.6%; in test [5], 19.7%; in test [6] it was 43.8%. Further, the growth in test [7] is 77.6%; in test [8], 26.9%.

In the case of `Cc1cc(NC(=O)c2cccc(C(F)(F)F)c2)ccc1-n1ccc2c(NC(=O)c3ccccc3)nccc21`, the growth in test [1] is 78.8%; in test [2] it was 88.7%; in test [3] it was 105%; in test [4] it was 110%; in test [5] it was 103%; in test [6] it was 83.5%. The growth in test [7] was 115%; in test [8] it was 100%.

Consider `Cn1cnc([N+](=O)[O-])c1N1c2ccncc2Sc2ccncc21`, for which the growth was 86% in test [1]; 113% in test [2]; 110% in test [3]; 95.1% in test [4]; 101% in test [5]; 95.7% in test [6]. In addition, the values for the growth in test [7] and in test [8] were 114% and 103%, respectively.

Turning to `CCCCCCCCN(CCCCCCCC)CC(O)c1cc(-c2ccccc2)nc2ccc(OC)cc12` (configuration not stated), the growth in test [1] was 77%; in test [2], 78.8%; in test [3] it was 60.1%; in test [4] it was 23.6%; in test [5], 67%; in test [6], 8.32% (active). The results for the growth in test [7] and in test [8] were 101% and 82.9%, respectively.

Regarding `Cc1ccc(-c2cc(-c3nnc(SCC(=O)c4ccccc4)o3)c3ccccc3n2)cc1`, the growth in test [1] is 93%; in test [2], 93.4%; in test [3], 93.5%; in test [4] it was 101%; in test [5], 91.2%; in test [6], 99%. Also, the growth in test [7] is 99.6%; in test [8], 94.1%.

For the compound `CC[C@@]1(O)C(=O)OCc2c1cc1n(c2=O)Cc2c-1nc1ccccc1c2/C=N/OC(C)(C)C`, the growth was 2.25% (active) in test [1]; -7.82% (active) in test [2]; 13.5% in test [3]; 11.5% in test [4]; 2.42% (active) in test [5]; 3.24% (active) in test [6]. In addition, the values for the growth in test [7] and in test [8] were 6.39% (active) and 1.96% (active), respectively.

For `CC1(C)CC(=O)C2=C(C1)OC1=C(C(=O)CC(C)(C)C1)C2c1ccc(OCc2cn(-c3ccc(F)cc3F)nn2)cc1`, the growth in test [1] is 98.5%; in test [2] it was 110%; in test [3], 92.4%; in test [4], 118%; in test [5], 87.2%; in test [6], 91.9%. Also, the growth is 122% in test [7] and 90.2% in test [8].

As for `C=C1C(=O)O[C@H]2[C@H]1CC/C(C(=O)NCCOCCOCC(=O)Nc1ccc(OC)c(C(N)=O)c1O)=C\CC[C@@]1(C)O[C@@H]21`, the growth in test [1] is 70.6%; in test [2], 86.2%; in test [3], 104%; in test [4], 80.1%; in test [5], 83.6%; in test [6] it was 81.2%. The growth in test [7] was 104%; in test [8] it was 101%.

For `CC(=O)Cc1cccnc1`, the growth was 96.2% in test [1]; 92.4% in test [2]; 110% in test [3]; 97.1% in test [4]; 101% in test [5]; 81.6% in test [6]. The values for the growth in test [7] and in test [8] were 108% and 105%, respectively.

Turning to `COc1cc2ncn3c(=O)c4c5c(sc4nc3c2cc1OC)CCCCC5`, the growth in test [1] is 84.7%; in test [2], 105%; in test [3] it was 109%; in test [4], 101%; in test [5], 86.8%; in test [6] it was 97.4%. Moreover, the growth is 106% in test [7] and 99.2% in test [8].

Consider `COc1ccc(Cl)cc1NC(=O)c1cc2c([nH]1)-c1nc(NC(=O)C(C)C)sc1CC2`, for which the growth in test [1] is 82.7%; in test [2] it was 105%; in test [3], 114%; in test [4] it was 101%; in test [5], 82.6%; in test [6], 80%. Moreover, the growth in test [7] is 101%; in test [8], 94.6%.

For `CCCCC(=O)Nc1nc2ccc(SCCC)cc2s1`, the growth in test [1] is 48%; in test [2] it was 40.6%; in test [3], 4.42% (active); in test [4], 34.6%; in test [5], 35%; in test [6], 31.1%. Moreover, the growth in test [7] was 77.1%; in test [8], 34.1%.

On to `CC(CCC(=O)O)[C@H]1CCC2C3C(=O)C[C@@H]4CC(=O)CC[C@]4(C)C3CC(=O)[C@@]21C` (some centres not stated), for which the growth was 97% in test [1]; 112% in test [2]; 96.5% in test [3]; 98.7% in test [4]; 105% in test [5]; 112% in test [6]. The growth is 103% in test [7] and 108% in test [8].

As for `CCOc1cccc(Nc2nc(N)nc3[nH]c4ccc(O)cc4c23)c1`, the growth in test [1] was 18.8%; in test [2] it was 68.8%; in test [3] it was 84.2%; in test [4], 76.1%; in test [5] it was 43.1%; in test [6], 72.9%. Moreover, the growth was 89.8% in test [7] and 87.6% in test [8].

For the compound `Cc1ccc(/C=C2/C(=O)Nc3cc(Cl)c(-c4csc(N)n4)cc32)cc1`, the growth in test [1] was 34.9%; in test [2], 53.4%; in test [3], -9.13% (active); in test [4] it was 58.6%; in test [5], 35.8%; in test [6], 66%. For the same compound, the growth is 91.4% in test [7] and 44.5% in test [8].

In the case of `CCCCCCCCCCCCCCCCCCNCc1ccc(Cl)cc1`, the growth in test [1] was 9.34% (active); in test [2], 38.5%; in test [3] it was -80.3% (active); in test [4], -75.8% (active); in test [5] it was -71.2% (active); in test [6], -74.5% (active). The values for the growth in test [7] and in test [8] were -82.8% (active) and -77.2% (active), respectively.

Consider `Cc1cccc(NC(=O)CCc2ccc(N3C(N)=NC(N)=NC3(C)C)cc2)c1`, for which the growth in test [1] was 73.1%; in test [2], 45.8%; in test [3], 25.9%; in test [4], 33.5%; in test [5] it was 29.3%; in test [6], 18.9%. Moreover, the growth in test [7] was 33.3%; in test [8] it was 22.7%.

For the compound `C=C1C(=O)O[C@H]2[C@H]1CC/C(C(=O)Nc1ccc(OC)c(C(N)=O)c1O)=C\CC[C@@]1(C)O[C@@H]21`, the growth in test [1] was 16.9%; in test [2], 30.4%; in test [3], 60.6%; in test [4], 23.8%; in test [5] it was 31.1%; in test [6] it was 23.8%. The growth in test [7] is 102%; in test [8], 85%.

Regarding `COc1cc(CN(c2ccc(Cl)cc2)C2OC(=O)c3ccccc32)cc(OC)c1OC` (configuration not stated), the growth in test [1] is 42.3%; in test [2], 44.8%; in test [3], -45% (active); in test [4], 30.8%; in test [5], 31.3%; in test [6] it was 28%. The growth in test [7] was 73.8%; in test [8], 31.8%.

Consider `COc1ccc2c(c1)/C(=C/c1c(-c3cc(OC)c(OC)c(OC)c3Br)nc3sccn13)C(=O)N2`, for which the growth in test [1] was 90.1%; in test [2], 86.2%; in test [3], 93.2%; in test [4], 94.4%; in test [5] it was 85%; in test [6], 87.7%. Besides, the growth in test [7] was 134%; in test [8], 94.6%.

Turning to `COC1OCC(OS(=O)(=O)c2ccc(C)cc2)C(OC(=O)c2ccccc2)C1OC(=O)c1ccccc1` (configuration not stated), the growth was 44.4% in test [1]; 39.1% in test [2]; -5.87% (active) in test [3]; 19.5% in test [4]; 22.6% in test [5]; 32.4% in test [6]. Besides, the growth in test [7] was 56.9%; in test [8], 30.7%.

As for `CC12CCC3C(CCC4CC(O)CCC43C)C1C/C(=C/O)C(=O)O2` (configuration not stated), the growth is 106% in test [1]; 109% in test [2]; 111% in test [3]; 102% in test [4]; 102% in test [5]; 104% in test [6]. For the same compound, the growth in test [7] was 103%; in test [8], 97.8%.

For the origin of these results see PubChem BioAssay (NCI).
